Drawing on publication PMC7862700, “An all-to-all approach to the identification of sequence-specific readers for epigenetic DNA modifications on cytosine”, this text covers binding signal for one sequence.

Assay in all cases: DAPPL (digital affinity profiling via proximity ligation, sequencing); 10 mM Tris-HCl pH 7.5, 50 mM NaCl, 1 mM DTT, 4% glycerol, room temperature, 30 min; GST-TFs on glutathione beads, 16-mer random dsDNA library, 0.1% formaldehyde crosslink after washing; high values mean tight binding
One assay concerns the target T1, FLI1 (Homo sapiens, UniProt Q01543 1-452).
T1 sequence: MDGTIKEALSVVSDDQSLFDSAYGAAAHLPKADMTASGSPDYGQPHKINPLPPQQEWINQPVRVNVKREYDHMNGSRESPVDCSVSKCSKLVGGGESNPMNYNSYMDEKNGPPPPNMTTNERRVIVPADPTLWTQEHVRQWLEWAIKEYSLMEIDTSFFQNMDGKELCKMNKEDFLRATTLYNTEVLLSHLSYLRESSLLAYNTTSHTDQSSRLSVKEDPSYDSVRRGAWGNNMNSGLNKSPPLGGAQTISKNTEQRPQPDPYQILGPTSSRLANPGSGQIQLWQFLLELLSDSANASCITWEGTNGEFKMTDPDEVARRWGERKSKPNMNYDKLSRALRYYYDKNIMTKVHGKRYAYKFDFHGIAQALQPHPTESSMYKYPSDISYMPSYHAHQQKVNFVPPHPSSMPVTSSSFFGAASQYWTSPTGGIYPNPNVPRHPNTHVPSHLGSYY
To be noted: protein: recombinant; tags: N-terminal GST; dsDNA, one strand shown. In short, it runs like this:
(§1)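 In yeast, human transcription factors were expressed with a GST fusion, then pulled down on glutathione beads and given DNA barcodes. Pooled with a tag-only sample, they were exposed to 200 nmole of a 16-mer random double-stranded DNA library (Tris/NaCl/DTT/glycerol buffer, room temperature, 30 min), washed, crosslinked with 0.1% formaldehyde, proximity-ligated using BsaI/T4 ligase for 1 h at 37 °C, PCR-amplified and read on an Illumina NextSeq500. Each hexamer's frequency of reads for a factor, divided by the matching frequency for the tag-only sample, gives the binding signal.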

Another assay deals with T2, ELK1 (Homo sapiens, UniProt P19419 1-428).
T2 sequence: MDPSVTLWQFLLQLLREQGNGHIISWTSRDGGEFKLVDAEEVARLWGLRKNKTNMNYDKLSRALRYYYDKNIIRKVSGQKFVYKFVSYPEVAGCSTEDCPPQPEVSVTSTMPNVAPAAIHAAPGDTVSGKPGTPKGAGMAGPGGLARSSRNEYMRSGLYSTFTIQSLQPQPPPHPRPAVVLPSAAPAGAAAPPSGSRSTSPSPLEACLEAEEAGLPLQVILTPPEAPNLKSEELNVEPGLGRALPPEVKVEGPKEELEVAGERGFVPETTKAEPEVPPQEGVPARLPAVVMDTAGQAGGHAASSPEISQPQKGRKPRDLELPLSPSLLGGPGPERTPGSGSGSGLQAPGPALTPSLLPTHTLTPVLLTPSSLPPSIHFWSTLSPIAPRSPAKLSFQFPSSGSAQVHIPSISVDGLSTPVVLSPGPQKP
Conditions: protein: recombinant; tags: N-terminal GST; dsDNA, one strand shown. The essentials:
as §1

The next assay concerns the target T3, GABPA (Homo sapiens, UniProt Q06546 1-454).
T3 sequence: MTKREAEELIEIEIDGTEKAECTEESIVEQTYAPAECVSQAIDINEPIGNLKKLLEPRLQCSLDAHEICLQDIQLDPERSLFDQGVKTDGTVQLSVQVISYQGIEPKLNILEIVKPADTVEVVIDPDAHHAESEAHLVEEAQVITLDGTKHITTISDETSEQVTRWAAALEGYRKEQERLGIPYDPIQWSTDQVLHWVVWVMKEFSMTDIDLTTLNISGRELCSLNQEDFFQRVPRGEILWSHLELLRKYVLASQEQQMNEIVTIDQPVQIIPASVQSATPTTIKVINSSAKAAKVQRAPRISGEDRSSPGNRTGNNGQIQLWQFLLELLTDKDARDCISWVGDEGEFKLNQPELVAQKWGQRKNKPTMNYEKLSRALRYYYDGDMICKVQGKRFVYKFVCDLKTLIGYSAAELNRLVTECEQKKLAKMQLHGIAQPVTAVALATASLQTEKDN
Conditions: protein: recombinant; tags: N-terminal GST; dsDNA, one strand shown. In short, it runs like this: as §1

The next assay has as its target T4, ERG (Homo sapiens, UniProt P11308 1-479).
T4 sequence: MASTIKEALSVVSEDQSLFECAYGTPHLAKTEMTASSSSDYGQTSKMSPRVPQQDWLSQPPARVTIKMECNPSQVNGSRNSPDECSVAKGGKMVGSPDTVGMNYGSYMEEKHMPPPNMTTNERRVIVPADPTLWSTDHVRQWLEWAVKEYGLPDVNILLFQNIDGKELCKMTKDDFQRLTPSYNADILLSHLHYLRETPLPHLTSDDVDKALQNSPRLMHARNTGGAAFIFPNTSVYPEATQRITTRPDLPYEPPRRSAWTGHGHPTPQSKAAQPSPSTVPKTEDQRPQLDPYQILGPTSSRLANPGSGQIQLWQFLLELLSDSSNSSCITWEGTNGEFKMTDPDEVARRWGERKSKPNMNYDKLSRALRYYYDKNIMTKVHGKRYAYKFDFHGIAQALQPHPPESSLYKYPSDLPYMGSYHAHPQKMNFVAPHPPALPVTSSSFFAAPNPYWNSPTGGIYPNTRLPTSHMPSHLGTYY
Conditions: protein: recombinant; tags: N-terminal GST; dsDNA, one strand shown. The essentials:
as §1

Another assay deals with ELF1 (Homo sapiens, UniProt P32519 1-619). To be noted: protein: recombinant; tags: N-terminal GST; dsDNA, one strand shown. The essentials: as §1
The target in the next assay is T5, EHF (Homo sapiens, UniProt Q9NZC4 1-300).
T5 sequence: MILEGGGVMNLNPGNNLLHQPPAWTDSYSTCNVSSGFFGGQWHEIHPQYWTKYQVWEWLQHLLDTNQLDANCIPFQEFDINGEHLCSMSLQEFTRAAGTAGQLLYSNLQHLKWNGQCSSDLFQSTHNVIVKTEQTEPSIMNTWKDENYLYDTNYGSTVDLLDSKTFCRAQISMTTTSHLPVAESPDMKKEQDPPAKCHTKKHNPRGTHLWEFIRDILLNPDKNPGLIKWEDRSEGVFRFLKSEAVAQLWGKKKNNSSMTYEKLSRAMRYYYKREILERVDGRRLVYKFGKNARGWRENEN
Conditions: protein: recombinant; tags: N-terminal GST; dsDNA, one strand shown. In short, it runs like this:
as §1

The next assay concerns the target SPI1 (Homo sapiens, UniProt P17947 1-270). Conditions: protein: recombinant; tags: N-terminal GST; dsDNA, one strand shown. In short, it runs like this:
as §1

Another assay addresses SPIB (Homo sapiens, UniProt Q01892 1-262). To be noted: protein: recombinant; tags: N-terminal GST; dsDNA, one strand shown. In short, it runs like this: as §1
The next assay concerns the target T6, ELK3 (Homo sapiens, UniProt P41970 1-407).
T6 sequence: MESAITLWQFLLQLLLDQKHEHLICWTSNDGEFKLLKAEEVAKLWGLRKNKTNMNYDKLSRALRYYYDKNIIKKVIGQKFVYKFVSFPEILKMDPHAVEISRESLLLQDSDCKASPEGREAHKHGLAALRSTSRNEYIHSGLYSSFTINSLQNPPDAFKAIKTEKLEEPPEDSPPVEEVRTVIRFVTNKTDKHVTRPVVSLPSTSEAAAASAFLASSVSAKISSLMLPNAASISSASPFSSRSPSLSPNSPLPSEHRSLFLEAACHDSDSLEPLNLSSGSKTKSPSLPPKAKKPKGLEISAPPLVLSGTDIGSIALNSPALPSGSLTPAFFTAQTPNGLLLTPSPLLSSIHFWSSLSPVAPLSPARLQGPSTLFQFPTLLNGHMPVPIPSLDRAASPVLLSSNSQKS
To be noted: protein: recombinant; tags: N-terminal GST; dsDNA, one strand shown. The essentials: as §1

The target in the next assay is T7, FEV (Homo sapiens, UniProt Q99581 1-238).
T7 sequence: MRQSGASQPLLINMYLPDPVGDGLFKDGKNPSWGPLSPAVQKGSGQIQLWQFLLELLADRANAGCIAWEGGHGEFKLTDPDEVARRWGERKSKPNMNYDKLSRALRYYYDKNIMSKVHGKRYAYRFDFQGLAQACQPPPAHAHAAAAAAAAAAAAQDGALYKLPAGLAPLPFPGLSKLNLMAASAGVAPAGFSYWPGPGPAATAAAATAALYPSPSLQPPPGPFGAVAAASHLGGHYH
Conditions: protein: recombinant; tags: N-terminal GST; dsDNA, one strand shown. The essentials:
as §1

A further assay concerns the target ETV5 (Homo sapiens, UniProt P41161 1-510). Conditions: protein: recombinant; tags: N-terminal GST; dsDNA, one strand shown. The essentials: as §1
A further assay concerns the target HSF1 (Homo sapiens, UniProt Q00613 1-529). To be noted: protein: recombinant; tags: N-terminal GST; chain copies: 3; dsDNA, one strand shown. The essentials:
as §1

The target of a further assay is T8, SPIC (Homo sapiens, UniProt Q8N5J4 1-248).
T8 sequence: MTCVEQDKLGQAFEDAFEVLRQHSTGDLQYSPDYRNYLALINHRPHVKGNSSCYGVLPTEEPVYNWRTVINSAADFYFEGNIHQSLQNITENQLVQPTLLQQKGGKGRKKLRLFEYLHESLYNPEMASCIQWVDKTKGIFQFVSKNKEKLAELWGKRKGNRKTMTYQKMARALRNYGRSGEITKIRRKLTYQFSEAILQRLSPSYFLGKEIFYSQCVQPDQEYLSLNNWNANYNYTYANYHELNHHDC
Conditions: protein: recombinant; tags: N-terminal GST; dsDNA, one strand shown. The essentials:
as §1

A further assay addresses ELF4 (Homo sapiens, UniProt Q99607 1-663). To be noted: protein: recombinant; tags: N-terminal GST; dsDNA, one strand shown. In short, it runs like this: as §1
The target of the next assay is T9, ELK4 (Homo sapiens, UniProt P28324-2 1-405).
T9 sequence: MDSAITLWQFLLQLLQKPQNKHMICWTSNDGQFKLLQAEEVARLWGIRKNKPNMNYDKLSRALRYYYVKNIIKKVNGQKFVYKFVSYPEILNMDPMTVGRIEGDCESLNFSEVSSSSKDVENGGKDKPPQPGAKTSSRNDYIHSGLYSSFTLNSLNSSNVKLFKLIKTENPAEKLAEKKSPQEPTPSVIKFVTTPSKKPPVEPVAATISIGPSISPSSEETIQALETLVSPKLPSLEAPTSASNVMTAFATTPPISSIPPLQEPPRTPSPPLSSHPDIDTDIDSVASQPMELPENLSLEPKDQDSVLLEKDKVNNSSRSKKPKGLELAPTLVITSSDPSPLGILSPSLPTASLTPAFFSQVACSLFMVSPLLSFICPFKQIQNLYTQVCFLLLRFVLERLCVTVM
To be noted: protein: recombinant; tags: N-terminal GST; dsDNA, one strand shown. In short, it runs like this:
as §1

The target of the next assay is T10, ETV2 (Homo sapiens, UniProt O00321 1-342).
T10 sequence: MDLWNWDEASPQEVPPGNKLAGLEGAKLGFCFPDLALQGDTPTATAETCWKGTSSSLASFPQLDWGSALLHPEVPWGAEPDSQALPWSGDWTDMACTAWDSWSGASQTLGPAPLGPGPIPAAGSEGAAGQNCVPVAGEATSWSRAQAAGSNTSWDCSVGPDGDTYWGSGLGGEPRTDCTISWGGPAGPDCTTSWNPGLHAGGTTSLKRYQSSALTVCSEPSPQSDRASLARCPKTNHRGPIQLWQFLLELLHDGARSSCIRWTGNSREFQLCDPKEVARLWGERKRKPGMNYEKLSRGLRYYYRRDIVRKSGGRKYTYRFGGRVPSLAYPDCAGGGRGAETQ
To be noted: protein: recombinant; tags: N-terminal GST; dsDNA, one strand shown. The essentials:
as §1

For a further assay, the target named is T11, ELF3 (Homo sapiens, UniProt P78545 1-371).
T11 sequence: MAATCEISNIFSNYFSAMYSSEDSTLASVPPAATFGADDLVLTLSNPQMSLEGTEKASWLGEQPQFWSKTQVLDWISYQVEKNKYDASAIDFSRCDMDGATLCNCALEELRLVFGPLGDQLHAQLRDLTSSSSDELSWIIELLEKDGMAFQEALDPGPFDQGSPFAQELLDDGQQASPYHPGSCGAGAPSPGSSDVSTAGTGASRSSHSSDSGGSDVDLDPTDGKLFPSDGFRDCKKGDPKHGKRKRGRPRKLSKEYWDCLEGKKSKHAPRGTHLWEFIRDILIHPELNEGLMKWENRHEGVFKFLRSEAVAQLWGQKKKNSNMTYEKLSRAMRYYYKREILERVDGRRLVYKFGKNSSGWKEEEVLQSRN
Conditions: protein: recombinant; tags: N-terminal GST; dsDNA, one strand shown. The essentials:
as §1

A further assay has as its target CRX (Homo sapiens, UniProt O43186 1-299). Conditions: protein: recombinant; tags: N-terminal GST; dsDNA, one strand shown. In short, it runs like this:
as §1

The next assay deals with ETV1 (Homo sapiens, UniProt P50549 1-477). Conditions: protein: recombinant; tags: N-terminal GST; dsDNA, one strand shown. The essentials: as §1
ETV1, sequence (P50549 whole entry): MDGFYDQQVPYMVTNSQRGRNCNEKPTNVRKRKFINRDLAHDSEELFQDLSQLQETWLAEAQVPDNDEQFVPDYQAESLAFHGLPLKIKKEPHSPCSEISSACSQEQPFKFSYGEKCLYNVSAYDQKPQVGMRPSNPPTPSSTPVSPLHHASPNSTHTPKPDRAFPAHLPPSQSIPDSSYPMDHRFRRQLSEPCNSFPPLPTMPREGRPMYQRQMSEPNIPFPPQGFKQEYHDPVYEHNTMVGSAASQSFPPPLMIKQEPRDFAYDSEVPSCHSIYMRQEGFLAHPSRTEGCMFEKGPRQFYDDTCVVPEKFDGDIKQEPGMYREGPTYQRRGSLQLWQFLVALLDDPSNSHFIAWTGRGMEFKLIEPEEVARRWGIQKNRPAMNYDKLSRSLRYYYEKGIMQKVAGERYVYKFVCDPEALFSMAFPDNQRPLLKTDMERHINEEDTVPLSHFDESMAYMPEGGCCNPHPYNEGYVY

SPIB, sequence (Q01892 whole entry): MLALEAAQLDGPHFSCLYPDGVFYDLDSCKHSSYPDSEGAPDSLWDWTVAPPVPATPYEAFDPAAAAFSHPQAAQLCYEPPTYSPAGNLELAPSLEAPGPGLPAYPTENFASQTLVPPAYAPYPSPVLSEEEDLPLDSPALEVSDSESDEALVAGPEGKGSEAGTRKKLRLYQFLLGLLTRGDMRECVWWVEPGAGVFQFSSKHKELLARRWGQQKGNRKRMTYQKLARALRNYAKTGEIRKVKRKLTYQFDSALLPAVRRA
CRX, sequence (O43186 whole entry): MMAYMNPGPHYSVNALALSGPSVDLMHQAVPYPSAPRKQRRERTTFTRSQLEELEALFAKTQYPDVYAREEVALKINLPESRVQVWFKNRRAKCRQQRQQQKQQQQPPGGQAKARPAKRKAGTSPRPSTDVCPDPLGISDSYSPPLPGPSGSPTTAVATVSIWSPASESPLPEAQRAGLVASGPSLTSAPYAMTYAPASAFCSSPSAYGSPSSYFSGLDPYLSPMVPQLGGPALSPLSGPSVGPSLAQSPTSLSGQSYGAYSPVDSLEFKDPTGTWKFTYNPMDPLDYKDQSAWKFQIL
ETV5, sequence (P41161 whole entry): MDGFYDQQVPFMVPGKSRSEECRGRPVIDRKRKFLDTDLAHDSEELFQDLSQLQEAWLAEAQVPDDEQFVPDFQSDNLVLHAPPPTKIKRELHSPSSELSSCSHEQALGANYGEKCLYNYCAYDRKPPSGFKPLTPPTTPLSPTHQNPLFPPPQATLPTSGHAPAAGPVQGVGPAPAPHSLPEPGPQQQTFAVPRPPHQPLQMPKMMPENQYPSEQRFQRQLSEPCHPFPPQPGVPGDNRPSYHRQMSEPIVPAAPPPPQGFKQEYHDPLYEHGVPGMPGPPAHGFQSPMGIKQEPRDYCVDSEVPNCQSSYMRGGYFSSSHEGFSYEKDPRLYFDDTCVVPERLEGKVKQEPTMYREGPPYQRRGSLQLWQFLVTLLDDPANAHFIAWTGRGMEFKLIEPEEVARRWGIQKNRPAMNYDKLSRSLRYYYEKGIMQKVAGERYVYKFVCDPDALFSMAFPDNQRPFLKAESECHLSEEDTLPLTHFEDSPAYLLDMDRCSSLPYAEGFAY
ELF1, sequence (P32519 whole entry): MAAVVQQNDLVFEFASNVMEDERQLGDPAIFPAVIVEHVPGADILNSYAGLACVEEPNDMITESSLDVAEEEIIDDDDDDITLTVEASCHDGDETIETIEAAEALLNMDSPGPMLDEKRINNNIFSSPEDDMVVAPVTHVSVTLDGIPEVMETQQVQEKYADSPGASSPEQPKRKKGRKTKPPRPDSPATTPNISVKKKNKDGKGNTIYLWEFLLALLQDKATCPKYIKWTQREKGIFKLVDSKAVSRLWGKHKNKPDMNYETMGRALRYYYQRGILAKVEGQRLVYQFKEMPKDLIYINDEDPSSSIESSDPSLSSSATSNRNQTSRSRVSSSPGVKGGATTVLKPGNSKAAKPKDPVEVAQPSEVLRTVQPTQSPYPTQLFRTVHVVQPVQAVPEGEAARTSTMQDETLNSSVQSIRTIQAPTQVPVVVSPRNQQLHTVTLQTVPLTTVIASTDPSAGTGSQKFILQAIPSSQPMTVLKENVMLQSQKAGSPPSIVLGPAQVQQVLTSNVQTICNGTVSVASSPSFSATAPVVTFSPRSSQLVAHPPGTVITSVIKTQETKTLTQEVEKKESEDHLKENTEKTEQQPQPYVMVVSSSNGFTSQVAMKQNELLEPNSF
HSF1, sequence (Q00613 whole entry): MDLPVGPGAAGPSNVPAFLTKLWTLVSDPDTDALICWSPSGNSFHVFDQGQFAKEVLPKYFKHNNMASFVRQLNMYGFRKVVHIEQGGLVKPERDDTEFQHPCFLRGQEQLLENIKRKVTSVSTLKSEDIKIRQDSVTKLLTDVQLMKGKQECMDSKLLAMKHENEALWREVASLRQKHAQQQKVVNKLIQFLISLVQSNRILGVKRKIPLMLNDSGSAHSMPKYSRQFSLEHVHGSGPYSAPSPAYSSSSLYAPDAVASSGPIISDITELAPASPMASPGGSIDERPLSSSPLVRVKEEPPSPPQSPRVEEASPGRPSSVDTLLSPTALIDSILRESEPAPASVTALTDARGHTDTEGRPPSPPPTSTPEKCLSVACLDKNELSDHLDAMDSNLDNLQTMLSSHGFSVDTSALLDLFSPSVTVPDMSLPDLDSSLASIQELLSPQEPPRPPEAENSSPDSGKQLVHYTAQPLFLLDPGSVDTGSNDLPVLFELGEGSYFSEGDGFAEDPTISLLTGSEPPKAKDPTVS
ELF4, sequence (Q99607 whole entry): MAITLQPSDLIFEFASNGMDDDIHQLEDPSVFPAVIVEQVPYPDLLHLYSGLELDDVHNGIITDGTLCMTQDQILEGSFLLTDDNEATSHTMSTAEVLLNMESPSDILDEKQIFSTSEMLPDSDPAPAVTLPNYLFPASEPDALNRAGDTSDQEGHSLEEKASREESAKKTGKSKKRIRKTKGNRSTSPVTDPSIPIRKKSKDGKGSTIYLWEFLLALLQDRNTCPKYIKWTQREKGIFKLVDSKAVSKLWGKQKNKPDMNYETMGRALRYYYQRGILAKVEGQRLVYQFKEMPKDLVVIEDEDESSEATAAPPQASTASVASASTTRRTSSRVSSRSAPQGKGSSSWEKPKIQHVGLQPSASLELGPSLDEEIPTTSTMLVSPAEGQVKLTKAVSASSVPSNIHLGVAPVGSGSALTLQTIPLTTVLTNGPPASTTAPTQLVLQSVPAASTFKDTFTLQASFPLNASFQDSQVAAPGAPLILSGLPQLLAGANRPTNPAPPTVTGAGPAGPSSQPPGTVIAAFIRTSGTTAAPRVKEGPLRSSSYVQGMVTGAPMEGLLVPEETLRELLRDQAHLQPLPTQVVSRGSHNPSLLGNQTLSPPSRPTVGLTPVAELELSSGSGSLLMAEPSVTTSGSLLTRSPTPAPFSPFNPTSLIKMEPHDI

On to CTGAGC, for which the binding signal with FLI1 was 1.08 fold enrichment (6-mer frequency, TF over GST control); with ELK1 it was 1.15 fold enrichment (6-mer frequency, TF over GST control); in the assay with GABPA, 1.18 fold enrichment (6-mer frequency, TF over GST control); with ERG, 1.09 fold enrichment (6-mer frequency, TF over GST control); with ELF1, 1.19 fold enrichment (6-mer frequency, TF over GST control); with EHF it was 1.18 fold enrichment (6-mer frequency, TF over GST control). Also, the binding signal is 1.11 fold enrichment (6-mer frequency, TF over GST control) with SPI1; 1.06 fold enrichment (6-mer frequency, TF over GST control) with SPIB; 1.18 fold enrichment (6-mer frequency, TF over GST control) with ELK3; 1.21 fold enrichment (6-mer frequency, TF over GST control) with FEV; 1.12 fold enrichment (6-mer frequency, TF over GST control) with ETV5; 1.09 fold enrichment (6-mer frequency, TF over GST control) in the assay with HSF1. Besides, the binding signal in the assay with SPIC is 1.08 fold enrichment (6-mer frequency, TF over GST control); in the assay with ELF4, 1.19 fold enrichment (6-mer frequency, TF over GST control); with ELK4, 1.14 fold enrichment (6-mer frequency, TF over GST control); in the assay with ETV2, 1.37 fold enrichment (6-mer frequency, TF over GST control); with ELF3 it was 1.16 fold enrichment (6-mer frequency, TF over GST control); with CRX, 1.3 fold enrichment (6-mer frequency, TF over GST control). Besides, in the assay with ETV1, the binding signal was 1.15 fold enrichment (6-mer frequency, TF over GST control).
